Experimental data reported in PubChem BioAssay AID2513 (National Center for Advancing Translational Sciences (NCATS), 2010).
Inconclusive results are not listed. Values without a mark were called inactive. The source made the active and inactive calls. Calls come from the whole dose curve; as a rule, active = well fitted curve in the direction sought with a large enough effect; inconclusive = small, poorly fitted or top-dose-only effect, or another doubt; inactive = no such curve, though single readings can be large or run the other way.

Test: Counterscreen Assay for Enhancers of SMN2 Splice Variant Expression: Modulation of SMN1 Expression for Probe SAR
Conditions: HEK293 SMN1-luciferase reporter, luminescence, 30-36 h; series mostly up to 46.1 µM; activity change, negative = inhibition: at the top concentration
Text: NIH Chemical Genomics Center [NCGC] NIH Molecular Libraries Probe Production centers Network [MLPCN] MLPCN Grant: R03 MH084179-01 Assay Submitter (PI): Elliot Androphy NCGC Assay Overview: Spinal muscular atrophy (SMA) is caused by insufficient levels of the survival motor neuron protein SMN. The SMN locus on chromosome 5q13 contains two inverted copies of SMN called SMN1 and SMN2 which are 99% identical at the amino acid level. SMN1 is a fully functional protein and SMN2 skips exon 7 90% of the time. Skipping of exon 7 produces non-functional protein product. 10% of the SMN2 protein includes exon 7 and is fully functional. In the SMA disease state, mutations in the SMN1 locus are the cause of the disease state. Because only 10% of SMN2 is of the fully functional form, it is not sufficient to overcome the deficiency produced by the loss of the SMN1 product. A therapy that either increase the amount of SMN2 product made or to increase the inclusion of exon 7 has been proposed for the treatment of SMA. We have designed an assay to identify small molecules that can increase the amount of functional SMN2 product by appending a luciferase reporter gene after the native SMN2 gene, such that inclusion of exon 7 in the expressed product places the luciferase sequence in frame, thus generating functional luciferase enzyme. As a counterscreen for nonspecific modulators of expression, we have run compounds through a similar assay that measures expression of an SMN1-luciferase chimera.
NCGC Assay Protocol Summary: This screen utilizes a luciferase reporter gene assay, combining the promoter with the major portion of the native SMN1 cDNA (exons 1 -7, intron 8 , exon 8 fused to luciferase) stably expressed in HEK293 cells. Compounds that increase luciferase signal presumably enhance expression of the functional SMN1 splice variant. Passaging media contained DMEM w/ glutamax (+phenol red) 10% FCS, 1x pen/strep, 200 ug/ml hygro, 1x sodium pyruvate. Assay media contained DMEM w/ glutamax (-phenol red) 10% FCS, 1x pen strep, 1x pyruvate Sequence, Parameter, Value, Description (1) Cells, 5 uL, 2000 cells/well, 1536 TC treated White solid bottom plate (2) Time, 10-12 hours, 37C 5% CO2 (3) Compound, 23 nl, MLSMR Library (4) Control Compound, 23 nL, Sodium butyrate st 4.5mM (final) conc (5) Time, 30-36 hours, 37C 5% CO2 (6) Reagent, 3 ul, One Glo (TM) from Promega (7) Time, 5-15 minutes, Room temp (8) Detector, Viewlux: luminescent read, 60 second integration, high speed 2x binning Keywords: Spinal muscular atrophy, SMA, SMN2, high throughput screening, MLSMR, MLPCN, NIH Roadmap, qHTS and NCGC

Row | SMILES | activity change, negative = inhibition [%] | Potency
1 | NC(=O)C1CCN(c2nc(-c3ccccc3Br)cs2)CC1 | -7.81 | 
2 | CC(=O)c1ccc(-c2csc(N3CCC(C(N)=O)CC3)n2)cc1 | -12.7 | 
3 | NC(=O)C1CCN(c2nc(-c3ccccc3C(F)(F)F)cs2)CC1 | -17.9 | 
4 | NC(=O)C1CCN(c2nc(-c3cccs3)cs2)CC1 | -20.2 | 
5 | NC(=O)C1CCN(c2nc(-c3ccc4c(c3)OCCO4)cs2)CC1 |  | 19.4 µM (active)
6 | NC(=O)C1CCN(c2nc(-c3ccc4occc(=O)c4c3)cs2)CC1 | -29.9 | 
7 | CC(=O)c1cccc(-c2csc(N3CCC(C(N)=O)CC3)n2)c1 | -21.4 | 
8 | CN(C)C(=O)c1cccc(-c2csc(N3CCC(C(N)=O)CC3)n2)c1 | 3.37 | 
9 | NC(=O)C1CCN(c2nc(-c3ccc4ccccc4c3)cs2)CC1 | -13.3 | 
10 | NC(=O)C1CCN(c2nc(-c3ccccc3-c3ccccc3)cs2)CC1 | -13 | 
11 | NC(=O)C1CCN(c2nc(-c3cccc(Cl)c3)cs2)CC1 | -3.66 | 
12 | NC(=O)C1CCN(c2nc(-c3cccc(N)c3)cs2)CC1 | -4.38 | 
13 | CS(=O)(=O)c1ccccc1-c1csc(N2CCC(C(N)=O)CC2)n1 | -12.4 | 
14 | Cc1noc(C)c1-c1csc(N2CCC(C(N)=O)CC2)n1 | 22.9 | 
15 | CS(=O)(=O)c1cccc(-c2csc(N3CCC(C(N)=O)CC3)n2)c1 | -9.05 | 
16 | Brc1ccc(-c2csc(N3CCCCC3)n2)cc1 | -25.7 | 
17 | COc1ccc(-c2csc(N3CCC(C(N)=O)CC3)n2)cc1 | -28.5 | 
18 | NC(=O)C1CCN(c2nc(-c3ccccc3N)cs2)CC1 | -8.38 | 
19 | Cn1ccc2cc(-c3csc(N4CCC(C(N)=O)CC4)n3)ccc21 | -22.7 | 
20 | NC(=O)C1CCN(c2nc(-c3cccnc3)cs2)CC1 | -8.52 | 
21 | NC(=O)C1CCN(c2nc(-c3cc4ccccc4o3)cs2)CC1 | -20.8 | 
22 | NC(=O)C1CCN(c2nc(-c3ccccc3F)cs2)CC1 | -41 | 
23 | CN(C)c1ccccc1-c1csc(N2CCC(C(N)=O)CC2)n1 | 5.97 | 
